Laboratory results published in ChEMBL document CHEMBL1201862, “PubChem BioAssay data set” (2004).
Among all 57,000 sequences or so, about 3,700 (6.5%) were called active. No stated cut-off is given here; in the data, active = GI50 up to about 1.1 µM and inactive = higher. These entries were drawn from the full list. Potency and affinity values are given separately.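 Tested at 5 concentrations; 48 h exposure; 96-well plates; endpoints linearly interpolated, else capped at highest concentration. GI50: concentration for 50% inhibition of growth.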

System: IGROV-1
Test: NCI tumour cell line growth inhibition, 48 h

Substance	GI50 [µM]
[Bis(aminomethyl)pentamethylenesilane]dichloropaltinum(II), CHEMBL2146202	41.9
[Bis(aminomethyl)pentamethylenesilane]tetrachloropaltinum(IV), CHEMBL2146204	10.5
CISPLATIN, CHEMBL11359	2.02
mu-(1,7-nanodiamine-N,N')bis-(cis-aminedichloroplatimum (II)), CHEMBL2146215	29
[Bis(aminomethyl)tetramethylenesilane]dichloropaltinum(II), CHEMBL2146205	36.8
[Bis(aminomethyl)dimethylsilane]dichloroplatinum (II), CHEMBL2146201	> 100
[Bis(aminomethyl)diethylsilane]tetrachloroplatinum(IV), CHEMBL2146203	15.5
[Bis(aminomethyl)ethylmethylsilane]tetrachloroplatinum(IV), CHEMBL2146192	16
cis-Bis[[(trimethylsilyl)methyl]amino]tetrachloroplatinum(IV), CHEMBL2146191	15.4
[Bis(aminomethyl)dimethylsilane]tetrachloroplatinum(IV), CHEMBL2146190	15.4
[Bis(aminomethyl)tetramethylenesilane]tetrachloropaltinum(IV), CHEMBL2146189	6.1
